Test results reported in the supplement of paper PMC10849652.
About 7,900 targets were measured; listed, in parts, are those with a hit and a random draw of the rest. About 0.6% of all pairs of compound and target were hits.

What was measured:
Assay in all cases: log2 fold change, soluble protein after heating vs DMSO (PISA); higher = thermal stabilisation; K562 cells, 10 uM, 30 min; active = over 0.2 and 3.5 SD of the protein, either way, in both replicates (recomputed)
[1] = compound: CN1CCN(CCOc2cc(OC3CCOCC3)c3c(Nc4c(Cl)ccc5c4OCO5)ncnc3c2)CC1 [saracatinib]
Procedure, shortened: (§1)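 Soluble protein was defined as the supernatant after 21,000xg for 90 min. It came from K562 cells at 2×10^6 cells/mL given 10 μM compound for 30 min, heated in aliquots for 3 min across 48°C-58°C, pooled, and extracted in PBS with 0.5% NP-40 at 4°C, and was quantified by TMTpro 16plex LC-MS/MS with equalised channel sums. Thermal stability against control samples, from duplicates, is reported as log2 fold change.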

[2] = compound: CN1CCN(c2nc(C3=C(c4c[nH]c5ccccc45)C(=O)NC3=O)c3ccccc3n2)CC1 [sotrastaurin]
Procedure, shortened: as §1

[3] = compound: CN1CC[C@H](c2c(O)cc(O)c3c(=O)cc(-c4ccccc4Cl)oc23)[C@H](O)C1 [alvocidib]
Procedure, shortened: as §1

[4] = compound: CN1CCc2c(c3ccccc3n2Cc2ccc(C(=O)NO)cc2)C1 [Tubastatin A]
Procedure, shortened: as §1

[5] = compound: CNC(=O)C1=CC=CC=C1NC2=NC(=NC=C2Cl)NC3=C(C=C(C=C3)N4CCOCC4)OC
Procedure, shortened: as §1

[6] = compound: CNC(=O)c1ccc(Nc2ncc(C(F)(F)F)c(NCc3nccnc3N(C)S(C)(=O)=O)n2)cc1 [defactinib]
Procedure, shortened: as §1

[7] = compound: CNCc1ccc(-c2[nH]c3cc(F)cc4c3c2CCNC4=O)cc1 [rucaparib]
Procedure, shortened: as §1

[8] = compound: CNc1nc(-c2ccc3c(N)n[nH]c3c2)cc(N2C[C@@H](C(=O)NC3CCCCC3)CC[C@H]2C)n1
Procedure, shortened: as §1

[9] = compound: COC(=O)N[C@@H](C)CNc1nccc(-c2cn(C(C)C)nc2-c2cc(Cl)cc(NS(C)(=O)=O)c2F)n1 [encorafenib]
Procedure, shortened: as §1

[10] = compound: COC(=O)[C@H](CCSC)NC(=O)C1=C(C=C(C=C1)NC[C@H](CS)N)C2=CC=CC=C2
Procedure, shortened: as §1

Measured: log2 fold change

VWA8 (UniProt A3KMH1)
inactive: [1] -0.012 | [2] -0.003 | [3] -0.046 | [4] 0.072 | [5] 0.006 | [6] -0.017 | [7] 0.008 | [8] -0.013 | [9] 0.003 | [10] -0.049

VPS53 isoform 4 (UniProt Q5VIR6)
inactive: [1] 0.029 | [2] -0.102 | [3] -0.146 | [4] 0.017 | [5] -0.009 | [6] -0.056 | [7] 0.061 | [8] -0.028 | [9] 0.06 | [10] -0.001

VPS11 (UniProt Q9H270)
inactive: [1] -0.003 | [2] -0.08 | [3] -0.061 | [4] 0.004 | [5] -0.018 | [6] -0.066 | [7] 0.082 | [8] -0.021 | [9] 0.023 | [10] -0.01

USP9X (UniProt Q93008)
inactive: [1] -0.006 | [2] -0.073 | [3] -0.056 | [4] -0.014 | [5] -0.022 | [6] -0.03 | [7] 0.032 | [8] -0.003 | [9] 0.082 | [10] -0.009

UBE2E3 (UniProt Q969T4)
UniProt Q969T4, sequence (Q969T4 whole entry, looked up): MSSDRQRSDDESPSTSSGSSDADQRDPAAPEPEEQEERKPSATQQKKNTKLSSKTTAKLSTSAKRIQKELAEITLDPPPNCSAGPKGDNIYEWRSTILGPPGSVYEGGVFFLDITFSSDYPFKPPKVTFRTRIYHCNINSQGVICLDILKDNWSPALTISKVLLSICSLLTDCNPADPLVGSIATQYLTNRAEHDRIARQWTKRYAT
inactive: [1] -0.03 | [2] -0.044 | [3] -0.085 | [4] -0.074 | [5] 0.067 | [6] -0.162 | [7] -0.014 | [8] -0.022 | [9] 0.017 | [10] -0.067

UBE4A isoform 2 (UniProt Q14139)
inactive: [1] -0.024 | [2] -0.148 | [3] 0.145 | [4] -0.009 | [5] 0.006 | [6] -0.017 | [7] 0.021 | [8] -0.079 | [9] 0.03 | [10] -0.078

TMEM106B (UniProt Q9NUM4)
inactive: [1] 0.123 | [2] 0.027 | [3] 0.02 | [4] -0.121 | [5] -0.037 | [6] 0.021 | [7] -0.007 | [8] -0.145 | [9] -0.037 | [10] -0.059

VRK1 (UniProt Q99986)
UniProt Q99986, sequence (Q99986 whole entry, looked up): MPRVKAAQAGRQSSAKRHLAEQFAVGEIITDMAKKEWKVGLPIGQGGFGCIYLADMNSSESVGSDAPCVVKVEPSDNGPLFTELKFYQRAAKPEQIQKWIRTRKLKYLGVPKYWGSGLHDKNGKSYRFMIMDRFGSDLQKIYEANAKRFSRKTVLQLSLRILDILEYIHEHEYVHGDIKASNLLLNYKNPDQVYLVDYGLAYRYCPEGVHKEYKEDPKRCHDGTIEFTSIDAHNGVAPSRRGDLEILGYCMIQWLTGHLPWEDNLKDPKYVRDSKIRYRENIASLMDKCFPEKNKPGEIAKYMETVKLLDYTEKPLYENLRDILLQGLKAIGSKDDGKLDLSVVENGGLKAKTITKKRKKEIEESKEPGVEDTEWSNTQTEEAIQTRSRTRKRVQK
inactive: [1] -0.057 | [2] 0.152 | [3] 0.285 | [4] 0.07 | [5] 0.05 | [6] -0.041 | [7] 0.048 | [8] 0.108 | [9] 0.043 | [10] -0.04

UBLCP1 (UniProt Q8WVY7)
inactive: [1] 0.036 | [2] -0.032 | [3] 0.024 | [4] 0.147 | [5] 0.027 | [6] -0.016 | [7] -0.068 | [8] -0.038 | [9] 0.088 | [10] -0.034

TP53BP1 isoform 2 (UniProt Q12888)
UniProt Q12888, sequence (Q12888 whole entry, looked up): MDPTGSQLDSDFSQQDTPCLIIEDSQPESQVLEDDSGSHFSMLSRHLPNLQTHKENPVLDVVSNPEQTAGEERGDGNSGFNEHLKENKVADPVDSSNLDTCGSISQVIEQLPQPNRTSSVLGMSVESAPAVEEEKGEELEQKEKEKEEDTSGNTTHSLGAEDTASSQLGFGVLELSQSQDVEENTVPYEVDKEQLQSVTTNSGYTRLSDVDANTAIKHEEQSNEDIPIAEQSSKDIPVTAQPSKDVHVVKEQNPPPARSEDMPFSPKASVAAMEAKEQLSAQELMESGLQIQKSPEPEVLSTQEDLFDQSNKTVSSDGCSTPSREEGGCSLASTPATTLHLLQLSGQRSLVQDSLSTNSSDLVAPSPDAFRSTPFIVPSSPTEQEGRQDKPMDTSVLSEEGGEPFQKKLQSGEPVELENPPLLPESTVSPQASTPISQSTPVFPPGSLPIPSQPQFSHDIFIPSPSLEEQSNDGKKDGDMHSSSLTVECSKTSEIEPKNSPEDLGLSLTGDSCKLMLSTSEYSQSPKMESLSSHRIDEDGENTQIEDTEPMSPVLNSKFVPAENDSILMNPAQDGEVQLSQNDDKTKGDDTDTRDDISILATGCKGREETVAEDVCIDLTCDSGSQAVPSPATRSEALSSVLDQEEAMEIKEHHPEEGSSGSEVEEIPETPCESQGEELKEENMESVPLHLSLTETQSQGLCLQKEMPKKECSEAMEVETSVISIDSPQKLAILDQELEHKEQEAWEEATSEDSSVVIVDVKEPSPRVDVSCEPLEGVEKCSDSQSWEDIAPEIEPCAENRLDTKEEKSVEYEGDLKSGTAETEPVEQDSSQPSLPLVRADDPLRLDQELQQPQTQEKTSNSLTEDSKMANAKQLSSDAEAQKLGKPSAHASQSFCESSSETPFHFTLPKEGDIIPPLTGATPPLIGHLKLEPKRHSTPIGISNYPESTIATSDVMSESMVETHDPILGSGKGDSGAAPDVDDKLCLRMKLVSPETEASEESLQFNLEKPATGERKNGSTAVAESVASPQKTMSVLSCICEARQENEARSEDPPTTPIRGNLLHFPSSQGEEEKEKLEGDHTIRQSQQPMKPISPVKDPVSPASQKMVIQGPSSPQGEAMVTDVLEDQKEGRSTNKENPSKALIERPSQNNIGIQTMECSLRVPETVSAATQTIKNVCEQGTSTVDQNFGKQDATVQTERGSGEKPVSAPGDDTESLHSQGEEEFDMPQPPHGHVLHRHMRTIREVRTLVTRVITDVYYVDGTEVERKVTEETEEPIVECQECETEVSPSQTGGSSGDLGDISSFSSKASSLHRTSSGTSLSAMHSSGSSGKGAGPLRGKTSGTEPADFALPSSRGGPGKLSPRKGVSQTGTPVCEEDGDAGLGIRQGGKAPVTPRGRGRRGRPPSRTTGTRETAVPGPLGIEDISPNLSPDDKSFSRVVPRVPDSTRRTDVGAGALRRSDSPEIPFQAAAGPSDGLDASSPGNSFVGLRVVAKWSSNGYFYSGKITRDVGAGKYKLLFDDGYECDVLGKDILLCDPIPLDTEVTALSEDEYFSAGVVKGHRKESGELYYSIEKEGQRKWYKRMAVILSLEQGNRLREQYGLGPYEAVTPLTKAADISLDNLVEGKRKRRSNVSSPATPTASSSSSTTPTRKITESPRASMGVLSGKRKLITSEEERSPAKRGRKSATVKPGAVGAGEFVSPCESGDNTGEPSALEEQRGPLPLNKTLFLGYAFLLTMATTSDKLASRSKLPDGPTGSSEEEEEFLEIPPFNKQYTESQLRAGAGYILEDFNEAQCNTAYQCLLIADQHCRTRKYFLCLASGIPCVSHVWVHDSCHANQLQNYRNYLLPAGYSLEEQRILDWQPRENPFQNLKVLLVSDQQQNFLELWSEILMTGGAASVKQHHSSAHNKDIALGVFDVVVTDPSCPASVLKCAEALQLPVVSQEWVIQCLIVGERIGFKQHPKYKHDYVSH
inactive: [1] 0.01 | [2] -0.112 | [3] -0.081 | [4] 0.116 | [5] 0.061 | [6] -0.073 | [7] 0.025 | [8] -0.022 | [9] 0.059 | [10] 0.036

TXNL4B (UniProt Q9NX01)
UniProt Q9NX01, sequence (Q9NX01 whole entry, looked up): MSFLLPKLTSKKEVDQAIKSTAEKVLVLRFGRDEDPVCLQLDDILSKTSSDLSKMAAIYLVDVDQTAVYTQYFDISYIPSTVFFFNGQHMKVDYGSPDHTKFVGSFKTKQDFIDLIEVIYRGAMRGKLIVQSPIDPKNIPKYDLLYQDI
inactive: [1] -0.053 | [2] 0.189 | [3] -0.073 | [4] 0.03 | [5] 0.02 | [6] -0.093 | [7] 0.022 | [8] -0.062 | [9] -0.021 | [10] -0.199

TRMT2A (UniProt Q8IZ69)
inactive: [1] -0.011 | [2] -0.076 | [3] -0.045 | [4] -0.005 | [5] -0.049 | [6] -0.031 | [7] 0.084 | [8] 0.094 | [9] 0.056 | [10] -0.094

WAPL isoform 3 (UniProt Q7Z5K2)
inactive: [1] 0.043 | [2] -0.144 | [3] -0.296 | [4] 0.063 | [5] -0.008 | [6] -0.265 | [7] -0.066 | [8] -0.052 | [9] 0.212 | [10] -0.079

UTP3 (UniProt Q9NQZ2)
inactive: [1] 0.232 | [2] -0.1 | [3] 0.173 | [4] 0.067 | [5] 0.094 | [6] 0.104 | [7] 0.238 | [8] -0.106 | [9] 0.23 | [10] 0.051

U2AF2 (UniProt P26368)
inactive: [1] 0.022 | [2] 0.056 | [3] -0.038 | [4] -0.007 | [5] -0.181 | [6] -0.035 | [7] 0.163 | [8] -0.037 | [9] -0.037 | [10] 0.001

USP48 isoform 8 (UniProt Q86UV5)
UniProt Q86UV5, sequence (Q86UV5 whole entry, looked up): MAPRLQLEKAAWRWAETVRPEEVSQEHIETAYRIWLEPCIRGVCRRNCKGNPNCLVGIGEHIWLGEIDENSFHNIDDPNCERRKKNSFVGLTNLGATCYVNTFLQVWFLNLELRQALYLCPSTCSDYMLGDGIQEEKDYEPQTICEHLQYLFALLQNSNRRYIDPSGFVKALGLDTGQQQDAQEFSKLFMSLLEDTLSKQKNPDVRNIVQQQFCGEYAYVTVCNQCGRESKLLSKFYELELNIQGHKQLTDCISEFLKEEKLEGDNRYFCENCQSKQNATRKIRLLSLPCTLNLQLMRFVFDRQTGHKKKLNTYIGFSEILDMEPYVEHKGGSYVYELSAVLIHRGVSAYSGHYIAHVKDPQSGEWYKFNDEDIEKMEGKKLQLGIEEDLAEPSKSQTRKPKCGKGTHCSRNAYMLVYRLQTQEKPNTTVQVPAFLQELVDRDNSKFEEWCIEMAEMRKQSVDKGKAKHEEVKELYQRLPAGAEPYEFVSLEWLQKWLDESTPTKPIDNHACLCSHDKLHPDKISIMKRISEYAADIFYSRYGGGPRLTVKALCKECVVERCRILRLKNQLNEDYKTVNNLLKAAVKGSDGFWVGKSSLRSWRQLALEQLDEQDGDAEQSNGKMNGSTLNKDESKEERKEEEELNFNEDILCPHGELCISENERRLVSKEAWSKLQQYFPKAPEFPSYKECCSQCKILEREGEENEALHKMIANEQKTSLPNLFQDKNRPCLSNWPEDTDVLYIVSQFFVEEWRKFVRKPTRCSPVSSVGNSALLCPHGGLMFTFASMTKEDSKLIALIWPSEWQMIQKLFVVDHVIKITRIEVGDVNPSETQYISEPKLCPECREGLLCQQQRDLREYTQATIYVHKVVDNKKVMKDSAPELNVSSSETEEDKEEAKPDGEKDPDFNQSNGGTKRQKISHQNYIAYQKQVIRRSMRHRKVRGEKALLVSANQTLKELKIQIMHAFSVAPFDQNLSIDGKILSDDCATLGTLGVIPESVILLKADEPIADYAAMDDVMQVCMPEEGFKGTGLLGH
inactive: [1] -0.037 | [2] -0.403 | [3] -0.358 | [4] 0.197 | [5] 0.016 | [6] -0.462 | [7] -0.085 | [8] -0.044 | [9] 0.065 | [10] -0.081

XPNPEP3 (UniProt Q9NQH7)
UniProt Q9NQH7, sequence (Q9NQH7 whole entry, looked up): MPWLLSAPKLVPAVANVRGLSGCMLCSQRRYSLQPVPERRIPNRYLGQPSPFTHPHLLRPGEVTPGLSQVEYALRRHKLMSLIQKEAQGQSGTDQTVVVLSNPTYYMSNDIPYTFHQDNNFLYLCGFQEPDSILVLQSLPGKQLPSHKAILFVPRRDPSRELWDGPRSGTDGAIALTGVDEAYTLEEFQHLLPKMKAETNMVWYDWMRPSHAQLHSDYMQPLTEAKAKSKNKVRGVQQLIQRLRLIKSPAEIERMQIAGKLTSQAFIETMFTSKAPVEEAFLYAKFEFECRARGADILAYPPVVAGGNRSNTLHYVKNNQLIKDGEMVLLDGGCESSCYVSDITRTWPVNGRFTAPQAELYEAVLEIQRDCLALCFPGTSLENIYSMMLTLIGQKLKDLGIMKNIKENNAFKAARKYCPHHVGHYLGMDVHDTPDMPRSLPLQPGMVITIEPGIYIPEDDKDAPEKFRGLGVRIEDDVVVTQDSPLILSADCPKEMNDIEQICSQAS
inactive: [1] 0.022 | [2] -0.017 | [3] -0.029 | [4] -0.021 | [5] 0 | [6] -0.033 | [7] -0.018 | [8] -0.035 | [9] -0.005 | [10] 0.038

UFM1 isoform 2 (UniProt P61960)
inactive: [1] 0 | [2] 0.044 | [3] -0.037 | [4] -0.158 | [5] 0.022 | [6] -0.065 | [7] -0.114 | [8] -0.024 | [9] 0.01 | [10] -0.082

WDR41 (UniProt Q9HAD4)
UniProt Q9HAD4, sequence (Q9HAD4 whole entry, looked up): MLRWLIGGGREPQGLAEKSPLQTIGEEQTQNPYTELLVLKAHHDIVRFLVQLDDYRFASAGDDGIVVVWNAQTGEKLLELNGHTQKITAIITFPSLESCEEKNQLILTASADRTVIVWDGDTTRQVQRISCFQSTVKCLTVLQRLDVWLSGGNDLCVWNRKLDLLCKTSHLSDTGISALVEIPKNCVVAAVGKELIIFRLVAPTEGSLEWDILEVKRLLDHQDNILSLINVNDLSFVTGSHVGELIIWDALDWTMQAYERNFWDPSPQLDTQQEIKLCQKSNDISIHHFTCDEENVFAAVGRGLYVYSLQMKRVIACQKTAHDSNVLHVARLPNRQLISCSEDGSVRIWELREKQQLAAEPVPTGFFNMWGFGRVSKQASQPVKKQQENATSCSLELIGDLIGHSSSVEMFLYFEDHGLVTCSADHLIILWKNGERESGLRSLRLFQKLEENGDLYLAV
inactive: [1] 0.071 | [2] -0.037 | [3] -0.014 | [4] -0.054 | [5] -0.046 | [6] -0.007 | [7] 0.015 | [8] -0.031 | [9] 0.008 | [10] 0.036

UTP14A (UniProt Q9BVJ6)
inactive: [1] -0.023 | [2] -0.017 | [3] 0.077 | [4] 0.163 | [5] 0.024 | [6] 0.055 | [7] 0.15 | [8] 0.066 | [9] 0.124 | [10] 0.021

VPS35L (UniProt Q7Z3J2)
inactive: [1] 0.013 | [2] -0.141 | [3] 0.17 | [4] -0.015 | [5] -0.016 | [6] -0.081 | [7] 0.018 | [8] 0.045 | [9] -0.001 | [10] -0.037

WDR43 (UniProt Q15061)
inactive: [1] 0.031 | [2] 0.014 | [3] 0.062 | [4] -0.045 | [5] 0.001 | [6] 0.101 | [7] 0.07 | [8] -0.002 | [9] -0.009 | [10] -0.007

VPS13B (UniProt Q7Z7G8)
inactive: [1] 0.033 | [2] 0.016 | [3] -0.003 | [4] 0.032 | [5] -0.002 | [6] 0.009 | [7] -0.039 | [8] -0.016 | [9] 0.031 | [10] -0.01

TRAPPC11 (UniProt Q7Z392)
inactive: [1] -0.043 | [2] -0.041 | [3] -0.085 | [4] 0 | [5] -0.028 | [6] -0.075 | [7] 0.051 | [8] -0.027 | [9] 0.035 | [10] -0.031

UBAP1 isoform 4 (UniProt Q9NZ09)
inactive: [1] -0.023 | [2] -0.032 | [3] -0.038 | [4] 0.007 | [5] -0.028 | [6] -0.08 | [7] 0.089 | [8] -0.053 | [9] -0.05 | [10] 0.006

UBE2J1 (UniProt Q9Y385)
UniProt Q9Y385, sequence (Q9Y385 whole entry, looked up): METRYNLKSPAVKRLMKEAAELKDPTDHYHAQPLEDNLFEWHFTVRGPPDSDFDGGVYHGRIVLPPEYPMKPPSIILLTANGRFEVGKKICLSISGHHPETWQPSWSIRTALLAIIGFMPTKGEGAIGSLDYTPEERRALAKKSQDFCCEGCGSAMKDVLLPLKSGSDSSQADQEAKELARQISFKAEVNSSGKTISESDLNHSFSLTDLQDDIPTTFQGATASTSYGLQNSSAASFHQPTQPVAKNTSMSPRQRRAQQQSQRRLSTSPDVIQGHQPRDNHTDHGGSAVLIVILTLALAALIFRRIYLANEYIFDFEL
inactive: [1] 0.019 | [2] -0.016 | [3] -0.073 | [4] 0.26 | [5] -0.046 | [6] -0.133 | [7] 0.048 | [8] 0.204 | [9] 0.001 | [10] 0.035

WASHC2C, A0A096LPC5
inactive: [1] -0.116 | [2] -0.09 | [3] 0.071 | [4] -0.02 | [5] -0.019 | [6] -0.121 | [7] 0.114 | [8] -0.02 | [9] 0.035 | [10] 0.052

TRAPPC8 (UniProt Q9Y2L5)
inactive: [1] -0.017 | [2] -0.044 | [3] -0.055 | [4] -0.004 | [5] 0.014 | [6] -0.104 | [7] 0.074 | [8] 0.008 | [9] 0.032 | [10] -0.032

UFM1 (UniProt P61960)
inactive: [1] 0.028 | [2] -0.004 | [3] -0.262 | [4] 0.097 | [5] 0.026 | [6] -0.066 | [7] -0.119 | [8] -0.013 | [9] 0.029 | [10] -0.031
